# Assay results reported in PubChem BioAssay.
# Target: Tumor necrosis factor receptor superfamily member 10B (Homo sapiens) (UniProt O14763)
# Assay: viability loss of caspase-8 NB7 cells with TRAIL – with/without TRAIL, luminescence panel, confirmation (AID 651596)
# Conditions: NB7 neuroblastoma + caspase-8, TRAIL sensitization, NB7 Caspase-8, with TRAIL, mean of runs, at 10 µM, stronger effect = higher value
# Tumor necrosis factor receptor superfamily member 10B (Homo sapiens), sequence (O14763 whole entry, looked up): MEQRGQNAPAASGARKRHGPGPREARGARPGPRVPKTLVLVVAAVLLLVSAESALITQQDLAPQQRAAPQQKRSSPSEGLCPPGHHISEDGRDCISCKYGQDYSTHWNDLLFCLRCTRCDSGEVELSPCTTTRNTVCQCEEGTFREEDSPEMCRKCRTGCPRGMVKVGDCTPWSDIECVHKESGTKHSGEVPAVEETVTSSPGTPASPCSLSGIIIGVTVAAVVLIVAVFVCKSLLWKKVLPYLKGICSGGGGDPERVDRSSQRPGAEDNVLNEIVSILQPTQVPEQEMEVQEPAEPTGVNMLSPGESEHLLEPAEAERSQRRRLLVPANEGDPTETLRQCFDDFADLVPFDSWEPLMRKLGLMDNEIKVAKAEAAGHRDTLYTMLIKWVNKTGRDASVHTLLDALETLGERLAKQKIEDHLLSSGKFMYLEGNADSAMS
row,SMILES,activity [%]
1,C[C@]12CC[C@H](O)C[C@H]1CC[C@@H]1[C@@H]2C[C@@H](O)[C@]2(C)[C@@H](C3=CC(=O)OC3)CC[C@]12O,86.5
2,Brc1ccc(-[n+]2c(-c3ccccc3)cc(-c3ccccc3)cc2-c2ccccc2)cc1,73
3,CCOC(=O)c1cccc(-[n+]2c(-c3ccccc3)cc(-c3ccccc3)cc2-c2ccccc2)c1,49.7
4,NC(N)=N/N=C/c1ccc(N(c2ccccc2)c2ccccc2)cc1,75.5

# Tested on: not listed separately
# Assay: as above
# Conditions: NB7 neuroblastoma + caspase-8, without TRAIL, NB7 Caspase-8, without TRAIL, mean of runs, at 10 µM
row,SMILES,activity [%]
1,C[C@]12CC[C@H](O)C[C@H]1CC[C@@H]1[C@@H]2C[C@@H](O)[C@]2(C)[C@@H](C3=CC(=O)OC3)CC[C@]12O,85.4
2,Brc1ccc(-[n+]2c(-c3ccccc3)cc(-c3ccccc3)cc2-c2ccccc2)cc1,63
3,CCOC(=O)c1cccc(-[n+]2c(-c3ccccc3)cc(-c3ccccc3)cc2-c2ccccc2)c1,44
4,NC(N)=N/N=C/c1ccc(N(c2ccccc2)c2ccccc2)cc1,97.2
